Luciferase inh: inhibitors of firefly (Photinus pyralis) luciferase; AID 1347043; P08659; Potency, µM (top dose mostly 115 µM), most hits filed as inhibitors; 76,000 compounds, 2.5% hits; purified P. pyralis luciferase, luminescence, biochemical; also: nearly all actives have a fitted effect of over 65% in size
Target sequence (P08659 whole entry, looked up): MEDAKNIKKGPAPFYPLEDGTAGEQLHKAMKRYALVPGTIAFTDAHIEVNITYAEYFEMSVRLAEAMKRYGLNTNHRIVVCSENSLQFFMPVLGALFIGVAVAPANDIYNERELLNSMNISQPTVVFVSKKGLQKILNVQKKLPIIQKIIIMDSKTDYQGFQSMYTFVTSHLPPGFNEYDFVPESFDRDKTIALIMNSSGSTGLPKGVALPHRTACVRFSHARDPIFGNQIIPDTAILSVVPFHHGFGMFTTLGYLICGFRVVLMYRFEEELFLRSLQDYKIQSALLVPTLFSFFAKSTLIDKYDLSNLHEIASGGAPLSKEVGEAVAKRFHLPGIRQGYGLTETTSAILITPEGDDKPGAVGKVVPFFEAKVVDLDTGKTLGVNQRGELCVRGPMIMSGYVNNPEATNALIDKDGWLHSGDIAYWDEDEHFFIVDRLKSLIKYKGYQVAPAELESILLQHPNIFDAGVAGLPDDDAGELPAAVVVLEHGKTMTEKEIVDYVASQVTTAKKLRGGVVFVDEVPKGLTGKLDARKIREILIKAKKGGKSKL
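Luminescence read by CCD imager after adding enzyme (10nM final) to wells holding compound, titrated in qHTS. Substrates 10uM each D-luciferin and ATP; buffer 50mM Tris acetate pH 7.5, 10mM Mg acetate, Tween-20, BSA.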
hNpr1 antagonist: antagonists of human natriuretic peptide receptor Npr1 | P16066 | 76,000 compounds, 1.6% hits | Potency, µM (titrated, usually from 46.3 µM), actives largely listed as inhibitors | HEK293 hNpr1 GloSensor cGMP, ANP-stimulated luminescence; calls by dose curve; also: nearly all actives have a fitted effect of over 60% in size
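HEK293 cells stably expressing human Npr1 and cGMP GloSensor pGS-40F, loaded 2 h with 2% GloSensor reagent, given compound 30 min at room temperature. Luminescence read before and 20 min after 0.1 nM hNppA.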
3T3 cytotox: cytotoxic compounds in NIH 3T3 cells; Potency, µM (titrated, usually from 96.7 µM), hits mostly inhibitors; NIH 3T3 viability, CellTiter-Glo ATP luminescence, 48-72 h; 94,000 compounds, 4.3% hits; AID 1345082; also: nearly all actives have a fitted effect of over 55% in size
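Cells were seeded at 400 per well, treated with pin-transferred compound, and kept 48 or 72 hr at 37 °C before CellTiter-Glo addition and luminescence imaging of cellular ATP.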
SNCA viab count: counter-screen for SNCA expression inhibitors: cell viability | 150,000 compounds, 0.12% hits | HEK-293-SNCA-luc viability, GF-AFC fluorescence, 24 h | Potency, µM (titrated, usually from 57.1 µM), actives largely listed as cytotoxic; also: nearly all actives have a fitted effect of over 30% in size
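HEK-293-SNCA-luc cells (1500/well) plated 24 h, then exposed 24 h to a dilution series; GF-AFC added 30 min at 37C, fluorescence 405/540 nm; normalised to medium-only and DMSO wells, Hill fit.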
HEK293 tox: HEK 293 cell cytotoxicity. HEK 293 viability, ATP luminescence (CellTiter-Glo), 48-72 h. Potency, µM (top dose mostly 115 µM), most hits filed as inhibitors. 94,000 compounds, 6.6% hits. AID 1345083; also: nearly all actives have a fitted effect of over 60% in size
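Cells seeded first (HEK 293, 250 cells/well), then compound added by pintool. Incubation ran 48 or 72 hr at 37 degree Celsius. CellTiter-Glo was added and luminescence imaged after 10 min at room temperature.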
SNCA expr inhib: inhibitors of alpha-synuclein (SNCA) gene expression; HEK-293 SNCA-luciferase knock-in, luminescence, 24 h; Potency, µM (highest dose often 57.2 µM), most hits filed as inhibitors; 140,000 compounds, 0.17% hits; also: nearly all actives have a fitted effect of over 45% in size
Hits are given with their value; 0 = inactive; ? = inconclusive; - = no result given; [ ] = dose if it differs, or a comment. An excerpt weighted towards active compounds, which were near 7.2% of everything screened. Unless noted, calls follow the shape of the dose curve; as a rule, active = well fitted curve in the direction sought with a large enough effect; inconclusive = small, poorly fitted or top-dose-only effect, or another doubt; inactive = no such curve, though single readings can be large; an effect the other way counts as inactive or inconclusive.

SMILES	Luciferase inh	hNpr1 antagonist	3T3 cytotox	SNCA viab count	HEK293 tox	SNCA expr inhib
CCNC(=O)N(C1CC1)C1CCOC2(CCN(C(=O)CC3CCCC3)CC2)C1 (configuration not stated)	0	0	0	0	0	0
COc1ccc(CN2CCC(CO)(CN3CCCC3)CC2)cc1C	0	0	?	0	89µM	?
CC1=C[C@@H](CNC(=O)C2CC2)[C@H](C(C)C)C[C@H]1Cc1nnc(-c2ccccc2F)o1	0	0	100µM	?	63.1µM	?
OC[C@@H]1CNC[C@H]1C1CCN(Cc2ccc(Cl)c(F)c2)CC1	0	0	?	0[12.5 µM]	39.8µM	?
CCN1C(=O)C2CC3(CCN(C(=O)c4nn(C)c5ccccc45)CC3)CN2C1=O (configuration not stated)	0	0	?	0	0	0
CN1c2cccnc2CN(CC2CCCCC2)CC[C@H]1CO	0	0	50µM	0	?	0
O=C(NCc1cccc(F)c1)C1CCN(C(=O)c2ncn3c2COC(c2ccc(F)cc2)C3)CC1 (configuration not stated)	32µM	0	0	0	0	0
CCOC(=O)C1=C(C)N(Cc2ccc(C(=O)N3CCCCC3)cc2)C(=O)CC1c1cccc(C)c1 (configuration not stated)	0	?	?	0	39.8µM	0
COc1ccccc1-c1[nH]nc2ncc(-c3c(C)noc3C)nc12	0	0	?	0	89µM	0
COc1ccc(-n2c(=O)c3c(n2Cc2ccccc2)CN(C(=O)c2cccc(C#N)c2)CC3)cc1	0	0	?	0	0	0
Cn1ncc2c(C(=O)NCc3ccc(C(F)(F)F)cc3)cc(-c3ccc(F)cc3)nc21	-	-	22.4µM	-	?	-
CCOC(=O)C1CCN(C(=O)CC(c2ccc(OC)c(OC)c2)c2c[nH]c3c(CC)cccc23)CC1 (configuration not stated)	0	0	?	0	79.4µM	0
CNC(C)c1ccc(OC(F)(F)F)cc1 (configuration not stated)	-	-	0	0	0	0
Cc1cn2nc(C(=O)Nc3ccc(F)cc3)cc2c(N(C)Cc2ccccc2)n1	0	0	?	0	?	0
CC(C)CC(=O)NC1CCCc2c1[nH]c1ccc(Cl)cc21 (configuration not stated)	0	0	20µM	0	?	0
COc1ccc2nc(C[C@@H]3C[C@@H](C(C)C)[C@H](CNCc4ccccc4)C=C3C)[nH]c2c1	0	0	50.1µM	?	44.7µM	0
O=C(Cn1ccn2nc(-c3ccc(F)cc3)c(CO)c2c1=O)Nc1ccc(Cl)cc1F	0	0	0	0	0	0
CCOc1ccc(C(=O)N2CCC[C@H]2c2nc(-c3ccccc3Cl)no2)cc1	?	0	20µM	?	?	0
COc1ccc(NC(=O)[C@@H]2C[C@H](c3ccc(F)cc3)N(Cc3csc(C)n3)C2)cc1	0	0	?	?	79.4µM	0
COc1cccc(CNC(=O)c2cc(-c3cc(Cl)cc(Cl)c3)nc3c2cnn3C)c1	-	-	?	0[12.5 µM]	?	0
Cn1cccc1C(=O)N1CCC(N2C[C@H](O)C[C@H]2C(=O)NC2CCCCC2)CC1	0	0	0	0	0	0
Cc1cnc(CC2CCN(C(=O)Cc3cccc(F)c3)CC2)n1CC1CC1	0	0	0	0	0	0
CC(=O)Nc1ccc(CC(=O)N2CCc3c(nc4cc(-c5ccccc5Cl)[nH]n4c3=O)C2)cc1	?	0	0	0	0	0
Oc1ccc(CN2CC(CNc3ccccc3)C3(C2)CN(c2ccccc2)C3)cc1 (configuration not stated)	0	0	25µM	?	40µM	?
O=C(NCCc1ccc(Cl)cc1)c1cc(Br)cn2ccnc12	0	0	0	0	0	0
CC(C)N1C(=O)C2(CCCC2)C1C(=O)NCc1cc(F)cc(F)c1 (configuration not stated)	0	0	0	0	0	0
CC(C)N(Cc1cccc(N2CCN(C(=O)c3c(Cl)cccc3Cl)CC2)c1F)[S+](C)(=O)[O-]	-	-	?	-	79µM	-
